This note sets out measurements from PubChem BioAssay (EPA / NIEHS).

Records with an inconclusive call do not appear. Activity calls are given as the source filed them. How the source made its calls, unless noted: active means hit-call score of the fitted dose curve at least 0.9, where 1 is the maximum; inconclusive means response in the unintended direction; inactive means score below 0.9.

Test system in one assay: not listed separately
The assay can be described thus: CCTE_Mundy_HCI_iCellGluta_NOG_NeuriteCount: CCTE's Neurite Outgrowth Assay in iCellGluta cells for Neurite Count, Mundy Lab (AID 2284342).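 Further: chemical exposure about 48 hours starting 2 hours after plating.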
As to `CC(C)O`, the call was inactive.

Regarding `CC(=O)N[C@@H](CC(=O)O)C(=O)O`, the call was inactive.

For the molecule `CCCCCC=C(C)C(CC)CCO` (centres undefined), the molecule was classed as inactive.

With `BrC1CC(Br)CC(Br)CC(Br)CC(Br)CC(Br)C1` (centres undefined), the half-maximal activity concentration (AC50) was 4.69 µM (active).

Turning to `O=C(CC(=O)C(F)(F)F)C(F)(F)F`, the result was inactive.

In the case of `C[C@@H]1CC[C@@H](C(C)(C)O)[C@H](O)C1`, the result was inactive.

Regarding `CCCCCC(C)(CC)C(=O)NC` (centres undefined), the result was inactive.

With `Cc1[nH]n(C)c(=O)c1C(=O)c1ccc(C(F)(F)F)cc1S(C)(=O)=O`, the molecule was called inactive.

For `CC(CNC(=S)[S-])NC(=S)[S-].[Zn+2]` (centres undefined), the AC50 is 21.2 µM (active).

A further assay concerns SRY-box transcription factor 2 (SOX2) Protein Expression, Deisenroth Lab, SOX2 (gene 6657). The assay can be described thus: CCTE_Deisenroth_DEVTOX-GLR_legacy_Sox2: (Legacy) CCTE's DevTox GLR-Endo Assay Evaluation of SRY-box transcription factor 2 (SOX2) Protein Expression, Deisenroth Lab (AID 2284346; active means hit-call score of the fitted dose curve at least 0.9, where 1 is the maximum; inactive means score below 0.9). The method, boiled down:
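Two exposures, 24 h apart, during 48 h defined-media differentiation of seeded RUES2-GLR cells; nuclei-stained cells imaged. Sox2 positivity called at 5x BMAD above endoderm control median, DMSO median subtracted.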
`c1cc(-c2cnn3cc(-c4ccc(OCCN5CCCCC5)cc4)cnc23)ccn1`: the AC50 was 5.11 µM (active).

For the molecule `COc1ccc2[nH]c([S@@](=O)Cc3ncc(C)c(OC)c3C)nc2c1`, the AC50 was 56.1 µM (active).

As to `Oc1cc(O)c2c(c1)O[C@H](c1ccc(O)c(O)c1)[C@@H](O)C2`, the call was inactive.

Turning to `Nc1cccc2c1C(=O)N(C1CCC(=O)NC1=O)C2=O` (centres undefined), the concentration at half-maximal activity (AC50) is 155 µM (active).

For the molecule `NC(=O)c1ccc(-c2nc(-c3ccc4c(c3)OCO4)c(-c3ccccn3)[nH]2)cc1`, the molecule was classed as inactive.

In general, AC50 refers to the concentration at which the activity in the assay is half-maximal.
